Sampled rows, rich in hits. Any-hit rate of the full collection: about 7.5%.
Giardia FBPA inh: blocks Giardia fructose-bisphosphate aldolase activity. purified Giardia FBPA. Potency, µM (series often up to 59.6 µM), hits mostly inhibitors. 290,000 tested, 0.71% active; further: nearly all actives have a fitted effect of over 55% in size
Target sequence (A8B2U2 whole entry, looked up): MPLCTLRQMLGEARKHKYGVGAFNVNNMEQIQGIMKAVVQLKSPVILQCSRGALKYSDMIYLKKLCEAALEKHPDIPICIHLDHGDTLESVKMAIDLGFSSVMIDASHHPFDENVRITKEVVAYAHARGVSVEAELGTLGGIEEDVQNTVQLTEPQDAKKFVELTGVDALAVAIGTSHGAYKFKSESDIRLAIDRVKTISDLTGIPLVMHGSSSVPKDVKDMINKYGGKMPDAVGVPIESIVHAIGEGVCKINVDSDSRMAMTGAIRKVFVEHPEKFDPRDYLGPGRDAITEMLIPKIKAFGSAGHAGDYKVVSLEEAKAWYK
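Giardia FBPA (40 nM reagent) was preincubated 10 min at RT with compound (up to 57.5 uM final), then substrate plus GAPDH/TPI/NAD/arsenate coupling system with diaphorase/resazurin was added; resorufin fluorescence (525/598 nm) was read after 20 min.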
Vaccinia mCherry: inhibitors of vaccinia virus infection (mCherry reporter signal) | 310,000 tested, 0.63% active | Vaccinia virus mCherry reporter infection, fluorescence | Potency, µM (titrated, usually from 36.5 µM), actives largely listed as inhibitors; calls by dose curve; tested in A549 cells; further: nearly all actives have a fitted effect of over 35% in size
FMDV inh: blocks foot and mouth disease virus. 410,000 tested, 1.2% active. Potency, µM (highest dose often 57.9 µM), usual class: inhibitors. FMDV antiviral cell-based qHTS. AID 1159524; calls by dose curve; tested in HEK293T cells; further: read-out not given here; nearly all actives have a fitted effect of over 45% in size
HCMV antiviral: inhibitors of human cytomegalovirus | HFF cells, HCMV-luciferase reporter, 72 h; stronger effect = lower value | 410,000 tested, 4.5% active | activity change, negative = inhibition, % at 57.5 µM | AID 1259415; in the data active means activity change below about -60%; inconclusive means no clear call, values can overlap the other calls; inactive means above about -39%
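Cell-based, HFFs, 1000 cells/well, 16 h 37C; cpds in DMSO + HCMV-luc, MOI 1 PFU/cell; 72 h 37C; OneGlo luminescence after 5 min RT; norm. to buffer vs Salinomycin 10uM.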
HCV inhibitor: HCV inhibition; AID 651820; 340,000 tested, 3.4% active; Huh7.5.1 HCVcc-Cre infection, luciferase reporter, 44 h; Potency, µM (top dose mostly 41.8 µM), hits mostly inhibitors
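After 44 h co-culture of compound, cells and HCVcc-Cre (~0.5 moi), substrate is added for 15 min at room temperature and luciferase measured over 15 sec. Cells were seeded at 1,000/well and pre-cultured 4 h.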
Vaccinia Venus: inhibitors of vaccinia virus (Venus reporter). Vaccinia virus Venus reporter expression, fluorescence. Potency, µM (highest dose often 36.5 µM), actives largely listed as inhibitors. 330,000 tested, 0.46% active. AID 720580; calls by dose curve; tested in A549 cells; further: nearly all actives have a fitted effect of over 30% in size
Numbers stand for hits; n = inactive; u = inconclusive; x = not tested or not shown; + = active, no number; ! = a repeat was not active; [ ] = dose if it differs, or a comment. Unless noted, the call rests on the fitted dose curve; in most records, active means well fitted curve in the direction sought with a large enough effect; inconclusive means small, poorly fitted or top-dose-only effect, or another doubt; inactive means no such curve, though single readings can be large; an effect the other way counts as inactive or inconclusive.

SMILES | Giardia FBPA inh | Vaccinia mCherry | FMDV inh | HCMV antiviral | HCV inhibitor | Vaccinia Venus
Cc1ccc(S(=O)(=O)N2CCCC2)cc1C(=O)N1CCC(C)CC1 | x | n | n | n | n | n
COc1ccc(Nc2nc(-c3ccc4c(c3)NC(=O)CO4)cs2)cc1 | n | u | u | u | n | n
O=C(N/N=C/c1cccc(Oc2ccccc2)c1)c1ccccc1Br | u | n | x | -91 | 11µM | n
Nc1ccc(-c2nc3ccc(C(=O)O)cc3s2)cc1 | n | n | u | -85 | n | n
N#Cc1c(-c2ccccc2)cc(-c2ccccc2)nc1SCC(=O)Nc1ccc(Cl)cc1 | x | n | n | n | x | n
O=C1c2cccc3cccc(c23)C(=O)N1c1ccc(O)cc1 | n | x | n | n | n | x
CCOC(=O)c1cnc2ccc(OC)cc2c1NCCc1ccc(OC)c(OC)c1 | n | u | 17.8µM! | u | 5.01µM | u
Cc1c(C)c2cccnc2c2ncccc12 | x | x | u | x | 3.2µM | x
N#C/C(=C/c1ccc(N2CCCCC2)o1)C(=O)Nc1ccc(Cl)cc1 | n | x | n | n | u | x
CC1(C)N=C(SCC(=O)Nc2ccc(Cl)cc2)C(c2ccccc2)=N1 | n | x | n | -80 | u | x
CCOC(=O)c1c(NC(C)=O)sc2c(OC)cccc12 | x | x | n | n | u | x
CCNc1ccc(S(=O)(=O)NCCN(C)C)cc1[N+](=O)[O-] | n | x | n | n | n | x
COc1cccc(NC(=O)Cn2c(=O)n(-c3ccccc3)c(=O)c3sccc32)c1 | n | x | n | n | n | x
CCCCNC(=S)N1CCN(Cc2ccc3c(c2)OCO3)CC1 | u | n | n | n | n | n
COCCn1c(SCC(=O)c2ccccc2)nc2c(c1=O)SC(C)C2 (stereo not drawn) | n | n | x | n | n | n
COCCNC(=S)NCc1ccc2[nH]c3c(c2c1)CCCC3 | n | n | n | -73 | n | n
CC1(N=Cc2cc(Cl)ccc2O)COP(=O)(NC2CCCC2)OC1 (stereo not drawn) | x | n | n | n | n | n
CCC[C@H]1[C@@H](NC(=O)Nc2ccc(C(C)C)cc2)CC[C@@]23CCCN2C(=O)CCC[C@@H]13 | x | x | x | n | x | x
Cc1ccc(C(=O)NNC(=O)c2ccoc2C)s1 | x | n | n | -98.4 | n | n
C=C(Cl)COc1ccc2c(CCCC)cc(=O)oc2c1 | n | x | n | n | u | n
CCn1c(NCc2cc(Cl)ccc2O)nc2ccccc21 | n | x | n | n | 31.6µM | x
COc1ccc(Nc2nc(-c3cccc([N+](=O)[O-])c3)nc3ccccc23)c(OC)c1 | n | n | n | n | n | n
CC(=O)c1cccc(S(=O)(=O)Nc2cccnc2)c1 | n | n | n | n | n | n
O=C(c1ccc(Br)cc1)N1CCN(Cc2ccccc2)CC1 | n | n | u | n | u | n
Cc1c(NC(=O)COC(=O)c2cc(-c3ccc(-c4ccccc4)cc3)nc3ccccc23)c(=O)n(-c2ccccc2)n1C | n | u | n | -97 | n | n
SMILES | Giardia FBPA inh | Vaccinia mCherry | FMDV inh | HCMV antiviral | HCV inhibitor | Vaccinia Venus
Cc1ccc2cc(NC(=O)c3ccccc3C)ccc2n1 | n | n | n | -100 | n | n
CCc1ccc(S(=O)(=O)c2nnn3c2nc(N2CCOCC2)c2ccccc23)cc1 | n | n | n | n | u | n
O=c1cc(-c2cccc(F)c2)[nH]c2ccccc12 | n | n | n | -76.8 | n[8.37 µM] | u
CCN(CC)C(=S)Nc1ccc(Cl)c(Cl)c1 | n | n | n | -66 | u | n
O=C1c2cccc3c(N4CCCCC4)ccc(c23)C(=O)N1c1ccc(O)cc1 | n | n | n | -62 | n | n
Cc1cc(C)c(NC(=O)c2ccc3nccnc3c2)c(C)c1 | x | n | n | -72 | n | n
COc1ccc(OC)c(NS(=O)(=O)c2ccccc2)c1 | x | n | x | x | x | n
CCn1cc(C(=O)NCC(C)C)c(=O)c2cc(F)c(N3CCN(C(=O)c4ccco4)CC3)cc21 | n | n | n | n | u | n
CC(C)[C@H](N)C(=O)N[C@H]1CCC2C3CC=C4C[C@@H](O)CC[C@]4(C)C3CC[C@@]21C (stereo partly drawn) | x | u | u | n | x | 13µM
CCCCN(CC)CCCNC(=O)c1csc2c1CCCCC2 | n | x | u | u | 35.5µM | x
COc1ccc(-c2cc(C(F)(F)F)nc(N3CCOCC3)n2)cc1OC | n | n | n | n | 3.2µM | n
COc1ccccc1-c1c(-c2ccc(O)cc2O)n[nH]c1C(F)(F)F | n | x | 16µM | + | u | x
CCC(C)c1ccc(NC(=O)C2CCN(c3ccc(C(F)(F)F)cn3)CC2)cc1 (stereo not drawn) | n | n | u | -60.4 | n | n
CC1CCCC(NC(=S)Nc2ccc(SC(F)F)cc2)C1C (stereo not drawn) | n | u | n | u | 32µM | 11µM
CCOC(=O)c1sc2ncnc(N3CCN(CC)CC3)c2c1C | n | n | n | u | u | n
Cc1nc2ncnn2c(C)c1CCC(=O)Oc1ccccc1 | n | x | n | -60.3 | n | x
COc1ccc2[nH]c(-c3cccc(F)c3)cc(=O)c2c1 | n | u | n | -61.5 | n[8.37 µM] | u
COc1ccccc1NC(=O)c1cccc(S(=O)(=O)N2CCN(c3ccccc3)CC2)c1 | x | x | u | n | u | x
OCC1(CCOc2ccccc2)CCN(Cc2ccc(OC(F)F)cc2)CC1 | n | n | n | n | 12.6µM | n
CC(NC(=S)NCCc1ccccc1)C(c1cccs1)N1CCN(Cc2ccccc2)CC1 (stereo not drawn) | n | n | u | -80.7 | 7.94µM | u
CCCCC(O)(CCCC)C(=O)NN(C(=O)OCC)c1ccccc1 | n | n | n | n | n | n
COC(=O)N/N=C/c1ccc(OS(=O)(=O)c2ccc(C)cc2)c(OC)c1 | n | n | n | n | n | n
CC1CCCCC12NC(=O)N(CC(=O)N1CCN(C(=O)c3ccco3)CC1)C2=O (stereo not drawn) | x | x | n | n | u | x
CC[C@]12c3[nH]c4ccc(Cl)cc4c3CCN1C(=O)[C@@H](CC(=O)NC/C=C(\C)CCC=C(C)C)C[C@@H]2C(=O)N1CCN(C(=O)c2ccco2)CC1 | x | n | u | u | 11µM | u
COc1ccc(-c2noc(CCC(=O)Nc3cc(Cl)c(OC)cc3OC)n2)cc1 | n | x | n | n | 4µM | u
CCC1(C2CCN(C(=O)c3ccc(C)cc3C)CC2)NC(=O)N(CCc2scnc2C)C1=O (stereo not drawn) | x | n | n | x | x | n
COc1ccc(/C=N/Nc2ccc(C(=O)O)cc2)c(OC)c1OC | n | n | n | n | n | n

Screening data from PubChem.
